Measured values taken from the supplement of paper PMC6555819.

How the values were obtained:
Assay in all cases: PBM binding z-score (relative to random genomic background probes); higher = stronger binding; sequences stand for … in GC…GCGATTGACAGCGTAGAATGAAGG
[1] = test system: FXR:RXRa (NR concentration 270 nM, RXRa partner concentration 90 nM)
Summary of the method: (§1)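 Probes were double-stranded and carried 34-nt variable regions with direct-repeat seeds, single-nucleotide variants, half-site ablations and random human genomic background sequences, printed on custom Agilent 4×180K protein-binding microarrays. Arrays were incubated 1 h with ligand-free nuclear receptor dimers in PBS pH 7.4, 2% milk, 0.02% Triton X-100, 1 mM DTT, 0.2 mg/mL BSA and 0.4 mg/ml salmon testes DNA. Antibodies against each partner (one per run) detected binding, and scanned fluorescence was regression-normalized. Binding z-scores use the random background probes as reference.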

[2] = test system: LXRa:RXRa (NR concentration 270 nM, RXRa partner concentration 90 nM)
Summary of the method: as §1

[3] = test system: LXRa homodimer (NR concentration 270 nM)
Summary of the method: as §1

[4] = test system: LXRb:RXRa (NR concentration 270 nM, RXRa partner concentration 90 nM)
Summary of the method: as §1

[5] = test system: LXRb homodimer (NR concentration 270 nM)
Summary of the method: as §1

[6] = test system: PPARa:RXRa (NR concentration 270 nM, RXRa partner concentration 90 nM)
Summary of the method: as §1

[7] = test system: PPARg:RXRa (NR concentration 180 nM, RXRa partner concentration 90 nM)
Summary of the method: as §1

[8] = test system: PPARg:RXRa 270nM:90nM, anti-RXR (NR concentration 270 nM, RXRa partner concentration 90 nM)
Summary of the method: as §1

[9] = test system: PPARg:RXRa 30nM:10nM, anti-RXR (NR concentration 30 nM, RXRa partner concentration 10 nM)
Summary of the method: as §1

[10] = test system: PPARg:RXRa 90nM:30nM, anti-RXR (NR concentration 90 nM, RXRa partner concentration 30 nM)
Summary of the method: as §1

[11] = test system: PPARg:RXRa DBDmut IVT, anti-RXR (DBD mutation: RXRa K156A/R161A, NR concentration 270 nM, RXRa partner concentration 90 nM)
Summary of the method: as §1

[12] = test system: PPARg:RXRa IVT, anti-PPARg (NR concentration 270 nM, RXRa partner concentration 90 nM)
Summary of the method: as §1

[13] = test system: PPARg DBDmut:RXRa IVT, anti-PPARg (DBD mutation: PPARg1 K132A/R137A, NR concentration 270 nM, RXRa partner concentration 90 nM)
Summary of the method: as §1

[14] = test system: PPARg DBDmut IVT, anti-PPARg (DBD mutation: PPARg1 K132A/R137A, NR concentration 270 nM)
Summary of the method: as §1

[15] = test system: PPARg homodimer (NR concentration 180 nM)
Summary of the method: as §1

[16] = test system: PXR:RXRa (NR concentration 270 nM, RXRa partner concentration 90 nM)
Summary of the method: as §1

[17] = test system: PXR homodimer (NR concentration 270 nM)
Summary of the method: as §1

[18] = test system: RARa:RXR (NR concentration 270 nM, RXRa partner concentration 90 nM)
Summary of the method: as §1

[19] = test system: RARa homodimer (NR concentration 270 nM)
Summary of the method: as §1

[20] = test system: RARb:RXRa (NR concentration 270 nM, RXRa partner concentration 90 nM)
Summary of the method: as §1

Sequence	PBM binding z-score [1]	PBM binding z-score [2]	PBM binding z-score [3]	PBM binding z-score [4]	PBM binding z-score [5]	PBM binding z-score [6]	PBM binding z-score [7]	PBM binding z-score [8]	PBM binding z-score [9]	PBM binding z-score [10]	PBM binding z-score [11]	PBM binding z-score [12]	PBM binding z-score [13]	PBM binding z-score [14]	PBM binding z-score [15]	PBM binding z-score [16]	PBM binding z-score [17]	PBM binding z-score [18]	PBM binding z-score [19]	PBM binding z-score [20]
TAGCCTAGGTCAGATCGAGCCAGTATACGCTATA	1.14	0.783	-0.473	0.421	-0.463	1.42	0.564	0.606	-0.102	0.29	0.497	1.39	-0.253	-0.42	-0.43	0.136	-0.429	0.664	-0.528	2.81
CGGACTAGGTCAGAACAGGACAGTGAAGGATGAT	1.12	0.71	-0.0673	0.176	-0.579	2.36	4.2	3.5	1.01	2.58	6.67	6.53	3.25	1.13	1.57	0.748	0.281	0.846	0.0596	2.68
TGGATGAGGTTATAAGATCAGGGAACGTTGCAAA	1.51	1.26	0.181	1.52	0.594	2.42	0.897	1.54	0.844	1.35	-0.0803	0.649	0.558	0.341	0.81	0.986	0.518	1.34	0.465	1.25
ATCTCTAGGTAAAAGTTCAGTGGATCCCGAGGAT	1.06	1.66	1.37	1.03	1.11	4.09	7.94	7.5	7.58	8.5	2.25	3.58	1.28	1.66	1.32	2.05	1.71	1.76	1.18	2.41
GCGACTGGGGCATCAGCAGGTGACCATAACTTAA	-0.501	-0.679	-0.385	0.223	-1.22	0.831	0.922	0.832	-0.507	-0.0151	4.17	3.33	-0.697	-0.862	0.0227	-0.51	-0.76	-0.136	-0.252	0.702
CCTACTGGGCCATTCAGAGGTCATTCATCATATG	2.68	4.55	6.9	4.38	0.909	3.72	2.08	3.3	0.754	2.26	4.22	4.45	-0.0468	0.03	2.18	4.81	2.5	4.07	0.581	2.9
ATTTCTAGGTAAAAGTTCAGTGAATCCCGAGGAT	1.14	1.71	1.53	1.49	1.12	5.27	9.08	8.85	8.73	10.6	4.32	5.47	1.89	3.02	2.19	2.38	2.31	2.04	1.29	2.81
ACTAGCAGGCCAAGGGTCACGCAAGATTAGTCCG	3.81	3.6	0.279	3.53	-0.566	5.24	9.04	7.85	7.41	7.99	1.52	4.53	0.585	-0.153	2.62	4.25	-0.0194	5.33	0.787	4.2
TAGCCTAGGTCATTGGTCCAGTATAGTACGCATC	3.97	3.31	1.33	2.7	0.535	3.56	2.48	2.55	0.941	2.27	2.05	2.93	0.413	0.614	1.51	1.76	0.043	2.39	0.179	3.58
TCTCGGAGGAGACGAAGGTCAGAGCTTTCCAGAG	0.255	0.507	-0.124	0.569	-1.39	1.62	-0.069	1.26	1.84	1.51	0.916	-0.157	-0.48	-1.43	0.692	1.01	-0.222	1.5	-0.817	2.37
CCAACTGGGGCATAAGGTTACCATAAGCCAGCCC	0.142	1.69	-0.161	0.858	-1.05	2.56	3.63	3.93	1.9	3.24	4.69	5.04	0.045	-0.438	0.423	0.561	-0.309	1.32	0.288	1.6
GGAACGAGGGCATTAGAGTTGATAGCATGGCGAT	0.899	2.35	-0.104	0.257	-0.699	1.22	0.982	0.676	0.105	0.129	3.06	2.02	-0.0353	-0.143	0.508	3.02	0.854	0.328	-0.0747	1.79
GCTAGTTGGTCCGTAAAAGGTCACACACCGGTCG	3.14	4.48	3.93	3.92	0.618	4.14	1.33	3.29	0.779	2.39	0.234	1.86	0.724	0.195	2.89	4.94	1.12	5.63	1.86	3.99
ACTAGCAGGCCCAGGGTCACTCAAGATTAGTCCG	1.28	1.58	-0.164	1.69	-0.913	2.27	1.36	2.3	0.49	1.68	-0.868	0.714	-0.322	-0.342	0.073	2.4	0.0496	2.75	-0.377	2.27
CAGCCTAGGTCAGGGCCAGTACAGGAGGAACGTT	1.53	0.993	-0.276	0.431	-1.11	2.09	0.833	0.908	-0.375	0.307	1.35	1.58	-0.899	-1.34	0.93	0.659	-0.209	1.03	-0.614	3.42
